Sampled rows, rich in hits. Any-hit rate of the full collection: about 3.1%.
PP5 primary – PP5 (human) phosphatase inhibition. P53041. purified PP5c, OMFP substrate fluorescence. inhibition, % at 6.7 µM. 320,000 compounds, 0.18% hits. AID 1987;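 active = inhibition above the campaign's mean inhibition across all tested compounds plus 3 SD, cut at about 9.5% in these data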;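 note: 0% = DMSO only and 100% = 100 µM cantharidin control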
Beta apoptosis – blocks beta cell apoptosis | INS-1E cytokine-induced death, ATP luminescence, 48 h; percent of positive-control rescue, neutral wells zero | protection from apoptosis, % (no concentration beside the values) | 300,000 compounds, 0.8% hits | AID 435005;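 active = Every replicate reaches about 75%, or at least half do and their mean reaches it too, limit read from the data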;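 note: 0% = cytokine-treated negative control wells and 100% = positive control rescue; higher means more ATP so stronger rescue from cytokine killing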
CSC inhib – cancer stem cell inhibition. cancer stem cell-like cells viability, luminescence. inhibition, % at 7.5 µM. 300,000 compounds, 1.1% hits. AID 2717; in the data active = inhibition above about 75%; tested in HMLE shEcad cells
PP1 inh – counter-screen for PP5 inhibitors: inhibitors of human PP1-alpha | inhibition, % at 6.7 µM | 320,000 compounds, 0.9% hits | purified PP1alpha, OMFP fluorescence | P62136;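 active = inhibition above the mean inhibition of all tested compounds plus 3 SD, computed separately for each screening campaign, cut at about 15% in these data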
Target sequence (P62136 whole entry, looked up): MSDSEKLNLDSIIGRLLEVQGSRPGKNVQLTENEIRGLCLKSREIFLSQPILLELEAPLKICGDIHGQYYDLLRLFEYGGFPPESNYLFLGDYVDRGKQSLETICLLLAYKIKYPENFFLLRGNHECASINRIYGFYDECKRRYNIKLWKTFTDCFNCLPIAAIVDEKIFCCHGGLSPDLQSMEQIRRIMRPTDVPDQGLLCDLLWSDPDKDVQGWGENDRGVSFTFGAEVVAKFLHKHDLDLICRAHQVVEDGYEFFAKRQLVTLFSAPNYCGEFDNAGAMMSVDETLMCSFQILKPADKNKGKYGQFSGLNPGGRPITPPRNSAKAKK
SKKanGAS inh – blocks kanamycin growth of S. pyogenes SKKanGAS strain. BacTiter-Glo, 6 h. inhibition, % at 7.5 µM. 300,000 compounds, 1.3% hits. AID 1662;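 active = mean replicate score, as percent of positive control median, at least 50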;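 note: strain carries kanamycin resistance gene driven by streptokinase promoter and grows in 40 µg/ml kanamycin; loss of luminescence reflects streptokinase promoter inhibition or plain growth inhibition; 0% = median of DMSO wells and 100% = positive control at its reference dose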
The depositor's hits bear a star; · = no result shown.

SMILES	PP5 primary	Beta apoptosis	CSC inhib	PP1 inh	SKKanGAS inh
CC1=CC2/C=C(\C)CCC(O)C(O)/C=C/C(=O)C23C(=O)NC(CC(C)C)C3C1C (centres undefined)	5.0	106.1*	0.6	-4.3	-7.2
CCCCn1c(O)c(C(CC)=Nc2ccc(OC)cc2OC)c(=O)[nH]c1=O	3.0	-3.4	34.2	0.6	10.0
Cc1nn(Cc2ccccc2Cl)c(Cl)c1C(=O)O	-0.8	-2.6	-0.1	1.2	5.2
O=C(c1ccc(C(F)(F)F)cc1)C1CCCN(Cc2ccncc2)C1 (centres undefined)	2.1	31.8	22.4	-5.8	-3.5
Oc1c(Br)cc(Br)cc1Oc1ccc(Br)cc1Br	0.9	9.4	107.8*	2.0	106.9*
O=c1[nH]c(=O)n(-c2ccccc2)c(O)c1/C=C1/C(c2ccccc2)=Nc2ccccc21	3.6	7.9	88.4*	1.0	-0.4
CCOC(=O)c1c(NC(=O)C(c2ccccc2)c2ccccc2)sc2c1C1CCN2CC1	1.1	52.0	81.5*	4.1	22.3
COc1ccccc1-n1c(-c2ccccc2Cl)nc2ccccc2c1=O	5.0	3.2	-0.8	1.4	8.3
Cc1cc(C)c2c(ccc3cccc[n+]32)c1	0.5	82.1*	-10.8	-3.5	-6.4
O=C([O-])c1ccc(-[n+]2c(-c3ccccc3)cc(-c3ccccc3)cc2-c2ccccc2)cc1	2.4	11.7	-9.4	4.9	-1.0
CC(C)(C)c1cc([N+](=O)[O-])cc(C(C)(C)C)c1O	3.6	99.9*	46.8	-1.3	3.0
CC[C@@]1(O)C(=O)OCc2c1cc1n(c2=O)Cc2cc3c(NC(=O)CN)cccc3nc2-1	1.8	71.3	108.3*	7.6	14.1
COc1ccc(-[n+]2c(-c3ccccc3)cc(-c3ccccc3)cc2-c2ccccc2)cc1	0.6	111.3*	41.8	0.5	-3.7
C=CCn1c(O)c(C(C)=Nc2ccc(N(CC)CC)cc2)c(=O)[nH]c1=O	4.9	0.7	44.6	-1.2	76.2*
CCCCn1c(O)c(C(CC)=Nc2ccc(OCC)cc2)c(=O)[nH]c1=O	1.1	2.2	-6.4	8.7	55.1*
COC(=O)C1=C(c2ccccc2OCc2ccccc2)C[C@@H]2CC[C@H]1N2C(=O)NCc1ccc(OC)c(OC)c1	1.6	4.9	-1.4	-6.3	·
O=[N+]([O-])c1cccc(O)c1	1.4	5.3	-7.5	0.1	·
CC(C)(C)c1nc(N2CCN(C(=O)c3ccco3)CC2)c2nnn(Cc3ccccc3Cl)c2n1	-0.5	21.1	119.0*	6.2	40.1
C=C(C=O)CC1CC(O)[C@]2(C)OC3CC4OC5C[C@]6(C)O[C@]7(C)CCC8OC9C[C@]%10(C)OC%11C(C)=CC(=O)OC%11CC%10OC9C[C@@H](C)C8OC7CC6O[C@]5(C)CC5OC5C4OC3CC2O1 (some centres undefined)	3.0	100.6*	9.0	-2.8	25.9
Cc1cc(C(C#N)c2ccc(Cl)cc2)c(Cl)cc1NC(=O)c1cc(I)cc(I)c1O (centres undefined)	-1.4	6.8	95.9*	11.4	105.2*
C=CCn1c(O)c(C(CC)=Nc2ccc(N(CC)CC)cc2)c(=O)[nH]c1=O	1.3	-3.2	18.3	-1.5	101.4*
CN(C)[C@@H]1C(=O)C(C(N)=O)=C(O)[C@@]2(O)C(=O)C3=C(O)c4c(O)ccc(Cl)c4[C@@](C)(O)[C@H]3C[C@@H]12	3.1	·	-3.6	5.7	108.8*
COC(=O)C1=C(c2cccc(C#N)c2)C[C@@H]2CC[C@H]1N2C(=O)NC1Cc2ccccc2C1	2.3	1.7	84.2*	-1.0	·
COC(=O)C1=C(c2ccc(OCc3ccccc3)cc2)C[C@@H]2CC[C@H]1N2C(=O)NC1CCN(Cc2ccccc2)CC1	0.6	78.1*	48.3	6.0	·
COc1ccccc1Cn1c(SCC(=O)C(C)(C)C)nc2cc(C(=O)N3CCC4(CC3)OCCO4)ccc2c1=O	-0.3	8.1	-13.2	-1.4	14.1
SMILES	PP5 primary	Beta apoptosis	CSC inhib	PP1 inh	SKKanGAS inh
CN(C)[C@@H]1C(=O)C(C(N)=O)=C(O)[C@@]2(O)C(=O)C3=C(O)c4c(O)cccc4[C@@](C)(O)C3C[C@@H]12 (some centres undefined)	0.4	-1.4	-5.4	3.8	109.5*
Cc1cc(OCC(=O)N2CCC(C(=O)O)CC2)c2c3c(c(=O)oc2c1)CCC3	1.8	-5.1	-2.3	-3.8	2.6
O=[N+]([O-])c1ccccc1-c1cc(-c2ccccc2)cc(-c2ccccc2)[n+]1Cc1ccccc1Cl	-5.3	134.0*	36.5	5.4	17.9
CC1=C(C(=O)O)N2C(=O)C(NC(=O)Cc3ccccc3)C2SC1 (centres undefined)	0.3	-5.2	-3.3	2.0	94.5*
Oc1ccc(-[n+]2c(-c3ccccc3)cc(-c3ccccc3)cc2-c2ccccc2)cc1	0.6	123.0*	-15.3	5.2	2.7
Cc1ccc(C)c(OCc2cc(C(=O)N3C[C@H]4C[C@@H](C3)c3cccc(=O)n3C4)no2)c1	3.5	-4.7	-1.3	0.8	2.3
COC(=O)c1ccc(C(C(=O)NC2CCCCC2)N(CCN2CCOCC2)C(=O)Cc2cccs2)cc1 (centres undefined)	-0.6	-2.2	-2.0	-5.6	0.2
O=C(OC1CCN(CCCl)CC1)C(c1ccccc1)c1ccccc1	3.6	-5.2	5.0	-0.3	·
COC(=O)C1=Nc2ccccc2/C1=C\c1c(O)n(-c2ccc(Br)cc2)c(=O)[nH]c1=O	-0.8	-2.7	9.4	0.6	·
CC[C@@]1(O)C(=O)OCc2c1cc1n(c2=O)Cc2cc3ccccc3nc2-1	0.5	102.9*	60.4	5.6	-3.0
C=C(CO)CC1CC(O)[C@]2(C)OC3CC4OC5C[C@]6(C)O[C@]7(C)CCC8OC9C[C@]%10(C)OC%11C(C)=CC(=O)OC%11CC%10OC9C[C@@H](C)C8OC7CC6O[C@]5(C)C/C=C\C4OC3CC2O1 (some centres undefined)	2.9	22.3	-11.3	0.8	12.9
CCC1(OC(=O)CN)C(=O)OCc2c1cc1n(c2=O)Cc2cc3ccccc3nc2-1 (centres undefined)	2.0	92.3*	54.7	-1.6	2.6
C=C1C(=O)O[C@@H]2C[C@@H](C)[C@@H]3C=CC(=O)[C@@]3(C)[C@@H](O)[C@H]12	1.7	112.3*	51.6	-13.0	-1.1
COC(=O)C1=C(c2cccc(C#N)c2)C[C@@H]2CC[C@H]1N2C(=O)NC1CC1	2.6	-4.4	-12.8	-0.4	·
c1ccc2c(N3CCNCC3)nsc2c1	1.9	2.0	13.1	2.7	1.6
COC(=O)C1=C(c2cc3ccccc3s2)C[C@@H]2CC[C@H]1N2C(=O)NCCNC(C)=O	1.4	-6.0	-3.5	-0.2	-0.4
C=C(C)[C@@H]1C2C(=O)O[C@H]1[C@H]1OC(=O)[C@@]34OC3C[C@]2(O)[C@@]14C (some centres undefined)	-1.7	-1.0	-3.4	-1.4	·
C#CC(CC)(CC)NC(=O)Nc1ccc(OCC)cc1	-9.0	-1.3	21.5	-9.4	-5.8
COC(=O)C1=C(c2ccc(OC(F)(F)F)cc2)C[C@@H]2CC[C@H]1N2C(=O)NCc1cccc2ccccc12	8.2	1.1	34.3	13.4	·
